Source: PubChem BioAssay (several laboratories)
CatL inh: inhibitors of human cathepsin L | inhibition, %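 (tested at 10 µM)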 | purified cathepsin L, fluorogenic substrate, fluorescence | actives 0.17% (n = 58,000) | P07711; in the data active means inhibition above about 45%;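 further: 0% = enzyme with no compound and 100% = no enzyme blank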
CatB block: inhibitors of human cathepsin B. actives 0.1% (n = 63,000). inhibition, %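 (tested at 10 µM)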. P07858. purified cathepsin B, fluorogenic substrate, fluorescence. AID 453; in the data active means inhibition above about 21%;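 further: 0% = enzyme with no compound and 100% = no enzyme blank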
CatB mixtures: inhibitors of human cathepsin B in compound mixtures | P07858 | Purified cathepsin B, AMC dipeptide fluorescence | inhibition, %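 (ten-compound pools at 5 µM per compound and 50 µM total)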 | actives 0.06% (n = 62,000) | AID 488; in the data active means inhibition above about 22%, passing the limit was not always enough; inconclusive means no clear call, values can overlap the other calls;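 further: 0% = enzyme without compound and 100% = no enzyme blank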
CatS block: blocks human cathepsin S protease activity | P25774 | recombinant cathepsin S, AMC dipeptide fluorescence, pooled mixtures | inhibition, %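 (tested at 5 µM per compound within 10-compound mixtures)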 | actives 0.06% (n = 62,000) | AID 501; in the data active means inhibition above about 32%, passing the limit was not always enough; inconclusive means no clear call, values can overlap the other calls;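 further: 0% = enzyme without compound and 100% = blank without enzyme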
Target sequence (P25774 115-331 limits assumed): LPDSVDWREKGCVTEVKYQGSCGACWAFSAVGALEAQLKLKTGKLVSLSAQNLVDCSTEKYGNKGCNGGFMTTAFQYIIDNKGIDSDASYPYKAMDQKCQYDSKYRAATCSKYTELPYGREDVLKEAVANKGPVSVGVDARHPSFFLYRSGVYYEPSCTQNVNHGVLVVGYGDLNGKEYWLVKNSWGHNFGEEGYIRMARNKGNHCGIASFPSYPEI
DUSP1 inh: inhibitors of human MKP-1 phosphatase. P28562. recombinant MKP-1, OMFP hydrolysis fluorescence. inhibition, %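 (compounds tested at a single concentration somewhere between 10 and 100 µM)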. actives 0.15% (n = 65,000). AID 374;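 active means inhibition above about 50%, limit read from the data; inconclusive means inhibition over screen mean plus 3 SD, below that limit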;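 further: 0% = DMSO max control wells and 100% = wells with enzyme stopped by NaOH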
Cdc25B inh: human M-phase inducer phosphatase 2 inhibition; P30305; recombinant Cdc25B, OMFP fluorescence Ex485/Em525; inhibition, %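 (compounds tested at 10 µM final in the well)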; actives 0.1% (n = 65,000); in the data active means inhibition above about 50%
Numbers without * were called inactive; u = inconclusive; x = not tested or not shown. The list is not random: actives were taken first. Their share in the collection is about 0.57%.

SMILES | CatL inh | CatB block | CatB mixtures | CatS block | DUSP1 inh | Cdc25B inh
Cc1ccc(OCC(=O)Nc2ccc(N3CCCC3)cc2)cc1C | 61* | 3 | 4 | -5 | 3 | -19
CC1CCN(CCCNC(=O)c2n[nH]c(=O)c3ccccc23)CC1 | 11 | 6 | -2 | 3 | 5 | 2
CC12CC(NC(=O)N1c1cccc(C(=O)N3CCN(c4ccccc4)CC3)c1)c1ccccc1O2 (stereo unspecified) | -2 | -4 | -1 | 8 | -5 | -1
CC(=O)OCC(OC(C)=O)C(OC(C)=O)C(OC(C)=O)C(=O)Nc1ccc(C)cc1C (stereo unspecified) | 9 | 6 | 3 | -1 | 17 | -6
Cc1ccc2nc(C(F)OC(F)(F)F)[nH]c2c1 (stereo unspecified) | x | -1 | 4 | 12 | -1 | -1
Cc1ccc(S(=O)(=O)NCCC(=O)NCCN2CCCCCC2)cc1 | 64* | -3 | 5 | 23 | 13 | -12
O=C(CSc1nc2ccccc2[nH]1)NCCN1CCCCC1 | 52* | 1 | 1 | -1 | 4 | -7
O=c1c2cc(N3CCOCC3)ccc2[nH]c(=S)n1Cc1ccco1 | 14 | -4 | 5 | 7 | 81* | -1
CCOC(=O)N1CCN(c2c(N3CCc4ccccc43)c(=O)c2=O)CC1 | 17 | 10 | 1 | 3 | 1 | -9
COc1ccc(-c2ccc(-c3nnn(CC(C)=O)n3)cc2)cc1 | 7 | 1 | -7 | 8 | 5 | -1
O=C(OC(C(=O)NCc1cccs1)c1ccccn1)c1cccs1 (stereo unspecified) | 19 | 35* | 28* | 5 | 4 | 6
O=C(c1n[nH]c(=O)c2ccccc12)N1CCN(C2c3ccccc3-c3ccccc32)CC1 | 1 | 2 | 0 | 13 | 52* | 2
Cn1c(C(=O)NCCCN2CCCC2=O)cc2c(=O)n(C)c3ccccc3c21 | 1 | 0 | 4 | 1 | 5 | -7
CCOC(=O)CSc1nnc(Cc2ccccc2)n1Cc1ccco1 | 92* | 6 | -3 | -4 | -7 | -3
CN(C)CCNc1nc2c(c(=O)[nH]c(=O)n2C)n1CC(O)COc1ccc(Cl)cc1 (stereo unspecified) | 47* | 7 | -1 | 1 | 4 | 1
COc1cccc(OC)c1C(=O)N1CCN(Cc2ccccc2C)CC1 | x | -6 | 3 | 0 | 18 | 2
COc1ccc(N2CCC(CNC(=O)Nc3ccc(C)c(C)c3)C2)cc1 (stereo unspecified) | -4 | 41* | 1 | 4 | 6 | -9
CCN1C(=O)c2cccc3c(S(=O)(=O)Nc4c(C)n(C)n(-c5ccccc5)c4=O)ccc1c23 | -1 | 3 | 6 | -6 | 1 | -1
CCC(C(=O)O)n1nnc(-c2ccc(-c3ccc(OC)cc3)cc2)n1 (stereo unspecified) | 66* | -3 | 0 | 4 | 10 | -2
O=C(NCc1ccc(F)cc1)C1CCC(=O)N1CCc1ccccc1 (stereo unspecified) | 11 | 42* | -3 | -1 | -3 | 4
Cc1cccc(OCC(O)CN2C(C)(C)CC(O)CC2(C)C)c1C (stereo unspecified) | x | 2 | -5 | -3 | 2 | -20
CCOC(=O)C1C2C=CC3(CN(c4cccc(Cl)c4)C(=O)C13)O2 (stereo unspecified) | -4 | 9 | 3 | -3 | -5 | -9
CN(CCNC(=O)c1cc2c(=O)n(C)c3ccccc3c2n1C)Cc1ccccc1 | x | 4 | 1 | 72* | 7 | -25
Cn1c(COc2ccc(Cl)cc2)nnc1SCC(=O)NC1CCCCC1 | 5 | 8 | 2 | 10 | 11 | -2
N#CCCn1c(SCC(=O)NCC2CCCO2)nc2ccccc21 (stereo unspecified) | 2 | 3 | 5 | -2 | 3 | -13
SMILES | CatL inh | CatB block | CatB mixtures | CatS block | DUSP1 inh | Cdc25B inh
CCn1c(SCC(=O)Nc2nc3ccc(OC)cc3s2)nc2c1c(=O)n(C)c(=O)n2C | -1 | 1 | -3 | -5 | 50* | 2
CCOC(=O)N1CCN(c2c(N3CCN(c4ccccn4)CC3)c(=O)c2=O)CC1 | 86* | 3 | 4 | 4 | 3 | -8
CCOc1cc(C2C(C#N)=C(N)Oc3n[nH]c(-c4ccccc4)c32)ccc1O (stereo unspecified) | -4 | 4 | 5 | -4 | 14 | 65*
COc1ccc(N2CCC(CNC(=O)Nc3ccc(OC)cc3OC)C2)cc1 (stereo unspecified) | -3 | 1 | 5 | -4 | 1 | 0
Cc1ccc(NC(=O)CSc2nnc(-c3ccc(S(=O)(=O)N4CCCC4)cc3)o2)cc1C | 21 | 2 | 3 | 1 | 53* | -6
CCOC(=O)C1(CC)NC(c2ccc(N(C)C)cc2)C2C(=O)N(C)C(=O)C21 (stereo unspecified) | x | -1 | 7 | 12 | -5 | 4
